Measurements taken from PubChem BioAssay (NCI).
This is part of a sample that, as a whole, favours compounds with a hit. Of some 79,000 tested, about 15% had one in any assay. Activity calls are given as the source filed them. No stated cut-off is given here; in the data, active means growth inhibition above about 70%; inactive means the rest.

assay: NCI Yeast Anticancer Drug Screen. Data for the bub3 strain (AID 167); conditions: S. cerevisiae bub3 mutant strain, at 50.0 µM (retest, dose inferred, filed as 5.0), stronger effect = higher value
Procedure, shortened: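 Mutant yeast screening strain plus compound; vehicle-treated cultures serve as the 0% inhibition reference.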

| Compound | growth inhibition |
| --- | --- |
| CCCCCCCCCCCCCC(=O)CC(=O)c1c(O)cccc1O | -5% (inactive) |
| Cc1ccc(NC(=S)SCc2ccco2)cc1Cl | 99% (active) |
| Cc1nc(N)nn1C | -2% (inactive) |
| Cc1cccc(O)c(=O)c1 | 98% (active) |
| O=C1C=CC(=O)N1c1ccc(-c2nc3ccccc3o2)cc1 | 87% (active) |
| NC1=NC(c2ccccc2)CC(c2cc(Cl)cc(Br)c2O)=N1 (stereo unspecified) | 34% (inactive) |
| CCCCCCCCCCCc1ccn[nH]1 | 98% (active) |
| CC(=O)Oc1c(-c2ccccc2)cc([N+](=O)[O-])cc1[N+](=O)[O-] | 65% (inactive) |
| COc1cccc2c1C1c3ccccc3Sc3cccc(c31)O2 (stereo unspecified) | -2% (inactive) |
| O=C1CC(O)C=C1Nc1ccc(Cl)cc1 (stereo unspecified) | -22% (inactive) |
| C=CCNC(=S)N/N=C(/c1ccccn1)C(C)C | 41% (inactive) |
| CCCCCCCCCCCCCCCC[N+](C)(C)c1ccccc1 | 99% (active) |
| O=C(NC(OCc1ccccc1)(C(F)(F)F)C(F)(F)F)OCc1ccccc1 | 95% (active) |
| Cc1cc2oc3c(ccc(=O)n3C)c(=O)c2c(C)c1Cl | 10% (inactive) |
| COc1cc2c(cc1OC)C(=O)C(C)(c1ccccc1)NC2 (stereo unspecified) | 31% (inactive) |
| CCC(C)NCCNc1cc(OC)cc2cccnc12 (stereo unspecified) | -1% (inactive) |
| CN(C)CCCN=c1c2ccccc2n(O)c2ccccc12 | -20% (inactive) |
| N#CCc1ccccc1-c1cccc2ccccc12 | 34% (inactive) |
| CN=C1NS(=O)(=O)c2ccccc21 | 39% (inactive) |
| COc1cc(CSc2ccc(O)cc2)cc(OC)c1OC | 21% (inactive) |
| CN(C)CCCNc1c2ccccc2nc2cccc([N+](=O)[O-])c12 | 99% (active) |
| CCCCCCCCCCCCCCCc1ncc(C)[nH]1 | 99% (active) |

same assay, conditions: S. cerevisiae bub3 mutant strain, at 50.0 µM, stronger effect = higher value

| Compound | growth inhibition |
| --- | --- |
| S=C(Nc1cc(Cl)cc(Cl)c1)SCc1ccccc1 | 99.2% (active) |
| CCCOc1cc(C(=O)OCCN(CC)CC)cc(OCCC)c1OCCC | 23% (inactive) |
| C=C1C(=O)[C@@]23CC[C@H]4[C@@](C)(CCC[C@@]4(C)C(=O)OC)[C@@H]2CC[C@]1(O)C3 | 93.7% (active) |
| CCCSc1ncnc2nc(C)[nH]c12 | 1.85% (inactive) |
| O=C1C=CC(=O)N1CCCCCCN1C(=O)C=CC1=O | 99.5% (active) |
| CCOC(=O)c1[nH]c2c([N+](=O)[O-])cccc2c1[N+](=O)[O-] | 98.8% (active) |
| CSC(=S)/C(=C/Nc1ncccn1)c1ccccc1 | 91.8% (active) |
| N#CNc1nc(N)c(-c2ccc(Cl)cc2)c(C(=O)Nc2ccc(Cl)c(Cl)c2)n1 | 4.2% (inactive) |
| COc1ccc2c(c1)c(=O)c1c(NCCN(C)C)ccc3nnn2c31 | 11.6% (inactive) |
| CCC[CH2][Sn]([S][Sn]([CH2]CCC)([c]1ccccc1)[c]1ccccc1)([c]1ccccc1)[c]1ccccc1 | 98.8% (active) |
| CCC1=CCC2C(=O)c3cc4ccccc4cc3C(=O)C2C1 (stereo unspecified) | 93% (active) |
| Cc1ccccc1NC(=O)C1C(=O)N(c2ccccc2C)C(=O)/C1=N/O (stereo unspecified) | -5.25% (inactive) |
| CCCCc1[nH]ccc2c(C)c3nc4ccccc4c3cc12 | 88.7% (active) |
| O=C(O)C(Br)C(Br)C(=O)Nc1ccc(Cl)c(Cl)c1 (stereo unspecified) | 98.8% (active) |
| Cc1cc(C)c2c(c1)sc1nncn12 | 98.9% (active) |
| CC(=O)C(C=O)C(C)=O.CC(=O)CC(C)=O.CC(=O)CC(C)=O.[Ru] | -1.3% (inactive) |
| COc1ccc(NC(=O)CCC(=O)C(C)C(=O)c2ccccc2)cc1 (stereo unspecified) | 21.6% (inactive) |
| CCCCCCCCCCCCCC(=O)CC(=O)c1c(O)cccc1O | 7% (inactive) |
| Cc1ccc(NC(=S)SCc2ccco2)cc1Cl | 99.7% (active) |
| Cc1nc(N)nn1C | 44.2% (inactive) |
| Cc1cccc(O)c(=O)c1 | 99.4% (active) |
| O=C1C=CC(=O)N1c1ccc(-c2nc3ccccc3o2)cc1 | 88.5% (active) |
| NC1=NC(c2ccccc2)CC(c2cc(Cl)cc(Br)c2O)=N1 (stereo unspecified) | -0.8% (inactive) |
| CCCCCCCCCCCc1ccn[nH]1 | 99% (active) |
| CC(=O)Oc1c(-c2ccccc2)cc([N+](=O)[O-])cc1[N+](=O)[O-] | 94.5% (active) |
| COc1cccc2c1C1c3ccccc3Sc3cccc(c31)O2 (stereo unspecified) | 43.9% (inactive) |
| O=C1CC(O)C=C1Nc1ccc(Cl)cc1 (stereo unspecified) | 97.8% (active) |
| C=CCNC(=S)N/N=C(/c1ccccn1)C(C)C | 96.3% (active) |
| CCCCCCCCCCCCCCCC[N+](C)(C)c1ccccc1 | 92.8% (active) |
